Compounds with a hit are over-represented: about 11% of the library has one in this group of screens.
USP28 inh: human USP28 deubiquitinase inhibition. Q96RU2. purified USP28, Ub-rhodamine cleavage fluorescence, 30 min. inhibition, % at 25 µM. hit rate 3% among 47,000
USP30 inh: human USP30 deubiquitinase inhibition; hit rate 5.3% among 47,000; inhibition, % at 25 µM; purified USP30, Ub-rhodamine cleavage fluorescence; Q70CQ3; AID 1645860
Target sequence (Q70CQ3 whole entry, looked up): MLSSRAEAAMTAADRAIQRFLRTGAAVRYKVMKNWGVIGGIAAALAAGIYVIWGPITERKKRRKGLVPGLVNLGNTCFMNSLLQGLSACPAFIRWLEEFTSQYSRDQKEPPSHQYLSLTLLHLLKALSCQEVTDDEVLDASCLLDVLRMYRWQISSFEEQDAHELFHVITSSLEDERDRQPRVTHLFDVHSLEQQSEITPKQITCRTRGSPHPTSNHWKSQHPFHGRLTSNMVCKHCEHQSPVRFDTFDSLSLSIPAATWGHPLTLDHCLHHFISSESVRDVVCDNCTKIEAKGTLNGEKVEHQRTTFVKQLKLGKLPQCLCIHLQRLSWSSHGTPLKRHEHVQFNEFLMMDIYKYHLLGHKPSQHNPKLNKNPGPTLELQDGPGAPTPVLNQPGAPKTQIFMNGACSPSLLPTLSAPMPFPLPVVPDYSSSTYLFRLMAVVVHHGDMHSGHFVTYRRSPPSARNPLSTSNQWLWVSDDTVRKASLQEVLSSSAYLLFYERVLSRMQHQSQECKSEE
USP17 inh: blocks human USP17 ubiquitin-rhodamine cleavage; A8MUK1; purified USP17, Ub-rhodamine cleavage fluorescence, 3 h; inhibition, % at 50 µM; hit rate 6.5% among 47,000; AID 1645855
Each line names hits and unclear results; the compound was inactive in the other large screens. Rule as the data show it: active = inhibition above about 30%; inactive = the rest.

Cc1nn(C)c(C)c1CCC(=O)N1CCSCC1c1ccccc1 (stereo unspecified)	none
CCCN1CCN(C(=O)c2cnc3sc4c(n3c2=O)CCC4)CC1	none
COc1ccc(N2C(=O)[C@@H]3[C@H]4c5ccccc5C=CN4C(C(=O)Nc4ccc5c(c4)OCO5)[C@@H]3C2=O)cc1 (stereo partly specified)	USP17 inh 63.7
CC(C)(C)c1ccc(CN2CCN(c3ccc4c(c3)CCC4)C2=O)cc1	none
CCC1=N[C@@]2(CC[C@@H]3CN(S(=O)(=O)CC)C[C@@H]32)C(=O)N1CC1CC1	none
O=C(COC(=O)c1ccc2c(c1)OCO2)Nc1ccc(N2CCCCC2)cc1	USP17 inh 33
O=C(C1CCCN(S(=O)(=O)N2CCCCC2)C1)N1CCN(c2ccccc2)CC1 (stereo unspecified)	none
Cn1c(C2CCN(C(=O)c3ccc(Cl)cc3)C2)nc2ccncc21 (stereo unspecified)	none
CCC(C)NC(=O)c1cc2c(=O)n3cccc(C)c3nc2n1Cc1ccccc1 (stereo unspecified)	none
CC(C)c1nc2sc3c(NCc4ccccn4)ncnc3c2c2c1CCC2	none
O=C(Cn1c(=O)n(Cc2ccc(F)cc2)c(=O)c2ncccc21)Nc1ccccc1	USP30 inh 64.9
Cc1ccc(CS(=O)(=O)N2CCC(C(=O)N3CCCCC3)CC2)cc1	none
Cc1nc(C2CCCCN2)nc2c1CCCN2CCc1ccccn1 (stereo unspecified)	none
Cc1cccc(C(=O)N2CCc3cc(-c4nc(NC(=O)C5(c6ccc(Cl)cc6)CCC5)sc4C)ccc32)c1	none
O=C(NCCCO)c1cc(-c2csc(-c3cnccn3)n2)n2ccccc12	none
COc1ccc(OC)c(CC(=O)NC2CC3(CCOCC3)Oc3ccccc32)c1 (stereo unspecified)	USP30 inh 44
COc1ccc(-c2noc(CC(=O)Nc3ccc(NC(C)=O)nc3)n2)cc1	none
Cc1nc2ccccc2n1CC(=O)OCc1cccc(Cl)c1	none
Cc1ccc(N2C(=O)CN(S(=O)(=O)c3ccccc3)CC2(C)C(=O)NCCC(C)C)cc1 (stereo unspecified)	none
COc1ccc(-c2noc([C@@H]3C[C@H](NC(=O)Nc4cccc(C#N)c4)CN3C)n2)cc1	USP30 inh 37
Cc1ccsc1C(=O)NCc1nnc2c(C(F)(F)F)cc(Cl)cn12	none
Cc1cccc(NC(=O)Nc2ccc(C)c(C)c2)c1	USP30 inh 31
Cc1cc(=O)n(CC(=O)NCc2ccc(F)cc2F)c(N2CCOCC2)n1	none
O=C1Nc2cccnc2N2CCCC12 (stereo unspecified)	none
CCOC(=O)c1ccccc1NC(=O)CSc1ccc2nnc(CCNS(=O)(=O)c3ccc(C)cc3)n2n1	USP30 inh 31
CCc1cccc(-n2nc(C)c3c2NC(=O)CC3C(=O)c2ccc(C)s2)c1 (stereo unspecified)	none
CC(=O)c1ccc(NC(=O)C[n+]2cc(-c3ccc(Cl)cc3)n3c2CCC3)cc1	USP17 inh 67
COc1nccnc1NS(=O)(=O)c1ccc(NC(=O)/C=C/c2ccc([N+](=O)[O-])s2)cc1	none
CC(=O)NCCn1c(=O)n(Cc2ccc(F)cc2)c2cccnc21	none
O=[N+]([O-])c1ccc2nc3c(c(-c4ccccc4)c2c1)CNCC3	USP17 inh 48
Cc1cc(C)cc(NC(=O)C2CCCN(S(=O)(=O)N3CCOCC3)C2)c1 (stereo unspecified)	none
O=C(NCC(c1ccccc1)c1c[nH]c2ccccc12)c1cc2ccccc2o1 (stereo unspecified)	none
CCc1cc(C(=O)N2CCN(c3cccc(C)c3)CC2)nc2ccnn12	none (no result: USP17 inh)
COc1ccc(Cl)cc1Nc1cc(C)c2ccccc2n1	none
CC(=O)c1cccc(NC(=O)c2ccc(CN(c3ccc(C)c(C)c3)S(C)(=O)=O)cc2)c1	USP28 inh 73
Cc1ccc(C(CNC(=O)c2oc3ccccc3c2C)N2CCN(C)CC2)o1 (stereo unspecified)	none
COc1ccc(OC)c(-c2cc(C(=O)Nc3c(C)nn(Cc4ccccc4)c3C)no2)c1	USP28 inh 80
CCOc1ccc(N2C(=O)N(CC(=O)c3ccc(F)cc3)c3ccccc3S2(=O)=O)cc1	none
CCN1CCN(c2nc3c(c(=O)[nH]c(=O)n3C)n2CCSc2nnnn2-c2ccccc2)CC1	none
CCc1ccc(NC(=O)C2Nc3ccccc3S(=O)(=O)N2)cc1 (stereo unspecified)	USP30 inh 45.7, USP17 inh 41.1
CC(C)c1ccc(NC(=O)COC(=O)c2ccc(NS(=O)(=O)c3ccc4c(c3)OCCO4)cc2)cc1	none (no result: USP17 inh)
O=C(Nc1cccc(Cl)c1)N1CCC(c2cc(-c3ccco3)n[nH]2)CC1	USP28 inh 39, USP17 inh 64
O=C(CN1CCC(c2nc3ccccc3[nH]2)CC1)Nc1ccc(F)cc1F	none
Cc1cc(Cl)ccc1NC(=O)c1cc(-c2cccnc2)n[nH]1	USP28 inh 92.7, USP17 inh 66.9
Cc1cnnn1-c1ccc(C(=O)Nc2ccc(Cl)cc2Cl)cc1	USP28 inh 36.9, USP30 inh 80.8, USP17 inh 84.4
CCN1CCN(C(=O)Cn2c(C)ccc(NC(=O)c3ccc(C)cc3)c2=O)CC1	none

Source: PubChem (Buhrlage Lab, Dana-Farber Cancer Institute and Novartis Institutes for BioMedical Research (Cambridge, Mass))
